CYP2C9 activ: activators of human CYP2C9 | actives 1.4% (n = 96,000) | AID 1024 | recombinant CYP2C9, luciferin-H conversion, luminescence; active compounds read high; factor 1 = untreated enzyme, 0 = blocked | activation factor at 5 µM | P11712;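 active = activation factor of 2 or more for CYP2C9 at a 5 µM dose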;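 note: 0 = sulfaphenazole-blocked wells and 1 = vehicle-only wells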
Target sequence (P11712 whole entry, looked up): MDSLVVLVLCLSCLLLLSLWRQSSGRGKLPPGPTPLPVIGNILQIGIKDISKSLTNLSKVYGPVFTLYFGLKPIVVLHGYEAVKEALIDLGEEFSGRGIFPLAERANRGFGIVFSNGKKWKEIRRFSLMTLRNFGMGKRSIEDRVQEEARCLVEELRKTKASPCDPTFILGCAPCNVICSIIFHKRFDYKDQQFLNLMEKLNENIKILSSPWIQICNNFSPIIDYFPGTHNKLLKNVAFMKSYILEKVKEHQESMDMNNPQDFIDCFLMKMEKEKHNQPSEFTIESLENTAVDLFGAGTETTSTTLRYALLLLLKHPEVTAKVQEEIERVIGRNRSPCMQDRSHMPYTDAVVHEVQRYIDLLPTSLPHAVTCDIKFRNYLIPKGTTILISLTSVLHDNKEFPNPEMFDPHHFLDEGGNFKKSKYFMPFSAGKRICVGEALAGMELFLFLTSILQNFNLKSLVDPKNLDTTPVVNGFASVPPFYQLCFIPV
CYP2C19 activ: activators of human cytochrome P450 2C19; 96,000 tested, under 10 active; AID 1025; activation factor at 5 µM; recombinant CYP2C19, luciferin-H EGE luminescence; active compounds read high; 0 = fully inhibited enzyme, 1 = untreated enzyme; P33261;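 active = activation factor of at least 2 at 5 µM in the primary screen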;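 note: 0 = wells with 2.5 mM tranylcypromine and 1 = vehicle-only wells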
CYP2C19 inhib: blocks human cytochrome P450 2C19 | P33261 | CYP2C19 Supersomes, luciferin-H EGE luminescence, 30 min | inhibition, % at 5 µM | actives 21% (n = 96,000) | AID 778;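 active = CYP2C19 inhibition above a set limit at 5 µM in the primary screen, cut at about 50% in these data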;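 note: plate controls were negative control wells for no effect and 2.5 mM tranylcypromine positive control for full effect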
CYP2C9 inhib: inhibitors of human CYP2C9 | actives 20% (n = 96,000) | CYP2C9 Supersomes, luciferin-H conversion, luminescence | AID 777 | inhibition, % at 5 µM | P11712;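 active = blocking of liver enzyme CYP2C9 beyond about 50% at 5 µM, limit read from the data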
CD11b adhes inh: inhibitors of human CD11b/CD18 binding to fibrinogen. AID 1497. actives 0.54% (n = 93,000). K562 CD11b/CD18 adhesion to fibrinogen, ATPlite luminescence; Mn2+ added to activate the integrin. P05107+P11215. inhibition, % at 10 µM;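 active = primary inhibition of 50% or more at 10 µM, then 40% or more on retest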
CD11b adhes enh: increases human CD11b/CD18 adhesion to fibrinogen | P05107+P11215 | K562 CD11b/CD18 adhesion to fibrinogen, ATPlite luminescence | activation, % at 10 µM | actives 0.07% (n = 93,000) | AID 1499;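 active = 10 µM primary screen giving 50% or more activity, confirmed by 40% or more on retest at that dose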
An asterisk follows results filed as active; . = no result shown. A selection: hits, their analogues and other compounds. The true share with any hit is near 28%.

SMILES	CYP2C9 activ	CYP2C19 activ	CYP2C19 inhib	CYP2C9 inhib	CD11b adhes inh	CD11b adhes enh
CCOc1ccccc1NC(=O)N1CCCC1C(=O)Nc1ccc(NC(C)=O)cc1 (stereo unspecified)	0.8	0.9	7.2	20.6	3.1	-2.6
O=c1oc2ccccc2n1CCc1ccccc1	1	0.1	86.1*	1.7	-33.0	6.3
Cc1ccc(-n2nnnc2SCC(=O)Nc2ccccc2-c2ccccc2)cc1C	.	.	.	.	26.1	1.4
O=C(NCc1ccccc1Cl)c1cnc2n(c1=O)CCS2	1	0.4	63.8*	3.5	-4.3	-2.4
Cc1cc(C)n(C(=O)c2ccc(C)c(F)c2F)n1	.	.	.	.	-6.7	-1.9
Cc1ccc(Cl)c(OCC(=O)Nc2sc(C)c(C)c2C#N)c1	.	.	.	.	1.8	3.9
CN(CC(=O)Nc1ccc(Cl)cc1)CC(=O)Nc1ccc(F)c(F)c1F	.	.	.	.	22.8	-2.4
COc1ccc(Cc2ccc(OC)c(N)c2)cc1N	1.1	0.3	65.5*	-6.4	22.6	-1.5
COCc1nnc(NC(=O)CSCc2ccccc2)s1	0.9	0.9	5.4	13.4	.	.
COc1ccccc1N1CCN(Cc2ccc(OC)c(OC)c2OC)CC1	1.5	1	4.1	-50.1	-16.2	0.7
CC(C)c1nnc(NC(=O)Cn2nc(-c3ccc4c(c3)OCCO4)ccc2=O)s1	0.7	1	-2.4	28.5	9.3	7.8
CCCCOc1ccc(-c2c(C#N)c(N)nc(SCC(N)=O)c2C#N)cc1	0.6	0.7	26.8	39.3	20.4	14.8
Cc1ccccc1N=C1NC(=O)CS1	1	1	1.2	-4.5	-6.1	-0.7
COCCCNc1ccnc2c(Cl)cccc12	0.9	0.8	21.1	5.2	-13.3	2.3
COc1ccc(C(c2c(O)ccc3ccccc23)N2CCOCC2)c(OC)c1 (stereo unspecified)	0.1	0.1	86.9*	92.7*	4.0	1.8
COc1ccc(Br)cc1C(=O)Nc1ccc(O)cc1	3.1*	0.5	46.3	-205.3	-16.6	0.8
O=c1[nH]c2cccc(Cl)c2n(CCNc2ncc(C(F)(F)F)cc2Cl)c1=O	0.6	0.4	60.8*	35.8	11.8	-2.2
COc1ccc(CCNc2oc(-c3cccc4ccccc34)nc2P(=O)(OC)OC)cc1OC	.	.	.	.	-26.6	-2.2
COc1ccc(OC)c(N(CC(=O)Nc2ccccc2)S(C)(=O)=O)c1	0.7	0.3	74.3*	33.0	-11.5	3.0
Cc1cccc(N2CCN(C(=O)Cn3sc4nc(C)cc(C)c4c3=O)CC2C)c1 (stereo unspecified)	0.5	0.7	26.1	53.6*	21.9	-6.4
CC(C)NC(=O)c1ccccc1-c1nc(-c2ccccc2Cl)no1	0.2	0.8	16.6	78.9*	-2.3	-5.6
O=C(O)c1ccc2c(=O)n3c(nc2c1)/C(=C/c1ccccc1C(F)(F)F)CCCC3	.	.	.	.	15.9	-1.2
O=C(O)CC(c1cccc2ccccc12)n1cccc1 (stereo unspecified)	0.5	0.8	23.4	50.8*	24.7	2.2
Cc1ccc(-n2c(=O)[nH]c3cc(C(=O)NC4CCN(Cc5ccccc5)CC4)ccc3c2=O)cc1	1	1	4.2	1.7	19.8	-0.8
COCCNC(=O)C(c1cccs1)N(C(=O)Cn1nnc2ccccc21)c1ccc2c(c1)OCO2 (stereo unspecified)	1	0.9	11.4	4.0	6.0	34.6
SMILES	CYP2C9 activ	CYP2C19 activ	CYP2C19 inhib	CYP2C9 inhib	CD11b adhes inh	CD11b adhes enh
CCOC(=O)Cn1cnc([N+](=O)[O-])n1	1.2	1.1	-14.1	-24.9	-20.9	-1.3
Cc1cccc(OC(C)C(=O)N(Cc2cccs2)C2CCS(=O)(=O)C2)c1C (stereo unspecified)	0.6	0.1	95.0*	38.4	-4.2	-2.1
Cc1cc(C)n(-c2nncn2NC(=O)c2ccc(Cl)cc2O)n1	0.6	0.9	6.4	41.4	15.1	2.0
CCCCOc1ccc(Cl)cc1CSc1nnc(C)n1N	0.8	0.8	19.0	20.5	-26.6	11.7
Cc1nc(SCC(=O)Nc2c(C)n(C)n(-c3ccccc3)c2=O)[nH]c(=O)c1Cc1ccccc1	0.9	0.9	8.9	14.6	-0.4	-3.0
O=C(CSc1ncnc2c1oc1ccccc12)NCc1ccc(F)cc1	0.3	0.3	65.4*	72.4*	14.1	2.1
O=C(N/N=C/c1cccc(OC(=O)N2CCOCC2)c1)c1cccs1	.	.	.	.	17.9	-2.2
N#CC(C(=O)C12CC3CC(CC(C3)C1)C2)c1nc2ccccc2[nH]1 (stereo unspecified)	0.4	0.7	33.2	61.7*	9.6	0.6
Cc1ccc(C(=O)CC2(O)C(=O)N(Cc3ccccc3)c3ccccc32)o1 (stereo unspecified)	1.2	0.7	30.6	-17.0	3.5	3.2
COc1ccc(CCN2C(=O)C3C4CC(C5C(C(=O)N/N=C\c6ccc(Cl)cc6)=NOC45)C3C2=O)cc1OC (stereo unspecified)	0.5	0.8	19.9	49.3	-12.2	-2.2
O=C(NCCc1ccncc1)c1ccccc1F	0.4	0.2	80.7*	57.1*	-11.6	6.7
COc1cc(NC(=O)C2CCN(S(=O)(=O)c3cnc[nH]3)CC2)cc(OC)c1OC	0.3	0.8	20.0	72.0*	-7.9	-3.4
C=CCn1c(SC(CCO)C(=O)NCc2ccco2)nc2sc3c(c2c1=O)CCC3 (stereo unspecified)	0.4	0.9	13.0	55.6*	-10.3	-1.6
CC(=O)NS(=O)(=O)c1ccc(NC(=O)c2ccc(Br)o2)cc1	1.1	1	-2.0	-11.3	-2.2	-0.4
COc1ccc2[nH]c(C)c(CCN(Cc3cccs3)C(=S)Nc3ccc(F)cc3)c2c1	0.1	0.5	45.4	87.0*	10.8	-6.3
CCC(c1nnnn1CCc1ccccc1)N1CCN(C(=O)c2ccco2)CC1 (stereo unspecified)	0.9	0.9	6.1	12.0	-4.9	1.8
O=C1CC(C(=O)Nc2ccc(F)c(Cl)c2)N=C(N2CCCCC2)N1 (stereo unspecified)	0.9	0.9	6.9	9.9	-5.9	-3.0
COc1ccc(CCc2nc(C)ccc2O)cc1	0.3	0.2	82.7*	65.7*	4.4	8.5
Cc1ccc(-c2csc3ncn(/N=C/N(C)C)c(=O)c23)o1	0.8	0.3	74.2*	23.4	-1.5	-3.6
COC(=O)C1=C(C)N(Cc2ccc(C)cc2)C(=O)/C1=C\c1ccc(O)c(OC)c1	0.1	0.5	51.5*	92.3*	36.9	-4.7
CCCCSc1nnc([C@H](C)NC(=O)OC(C)(C)C)o1	0.7	0.2	75.2*	32.6	3.0	2.4
C=C(C)CSc1nc(N)c(C#N)c(-c2ccc(C)cc2)c1C#N	0.5	0.9	12.9	50.0*	10.4	12.7
Cc1cccc(Nc2nc(N)nc(CN3CCN(Cc4ccc5c(c4)OCO5)CC3)n2)c1	0.9	0.9	13.3	9.1	-11.5	1.5
